# PubChem BioAssay (NCI)
# Where “and” joins values, the source holds several entries; their conditions need not be identical. Equal entries are not always repeated. This is part of a sample that, as a whole, favours compounds with a hit. Of some 83,000 tested, about 20% had one in any assay.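 Plates (96-well) were seeded with cells, treated with compound at one concentration, and incubated for 48 hours before percent growth was determined.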 Calls of active or inactive are those of the source. Rule for the calls: active = growth percent below 10; inactive = the rest.
# Tested on: HL-60(TB) leukemia
# Experiment: NCI-60 one-dose screen, 48 h (100 = growth as untreated, 0 = no growth, -100 = all killed)
# Settings: 10 µM unless noted
row,SMILES,growth
1,CNC(=O)c1c(NC(=O)c2ccc(C(F)(F)F)cc2)sc2c1CCC(=O)C2,-16.5% (active)
2,COc1ccc2cc(-c3ccc(NC(C)=O)c(=O)o3)ccc2c1,95.1% (inactive)
3,CC(C)c1c(C(=O)Nc2ccccc2)c(-c2ccccc2)c(-c2ccc(F)cc2)n1CC[C@@H]1CC=CC(=O)O1,-27.9% (active)
4,O=C(/C=C/c1ccccc1)Oc1ccc(/C=C/c2cc(OC(=O)/C=C/c3ccccc3)cc(OC(=O)/C=C/c3ccccc3)c2)cc1,93% (inactive)
5,NCCOc1ncccc1/C=C1\c2ccccc2-c2ccc([N+](=O)[O-])cc21,-41.7% (active)
6,CC(C)=NNc1ccc([N+](=O)[O-])cc1[N+](=O)[O-],57.5% (inactive)
7,Nc1c(C(=O)Nc2ccncc2)sc2nc3c(cc12)C(O)CCC3 (stereo not given),95.4% (inactive)
8,O=C(Nc1cccc([N+](=O)[O-])c1)Nc1cccc([N+](=O)[O-])c1,13% (inactive)
9,CC(=O)O[C@@H]1CCN2C(=O)N(C)c3ccccc3[C@@H]2C1,101% (inactive)
10,CS(=O)(=O)c1nccc(-c2c(-c3cccc(OCCc4ccccc4)c3)nc3sccn23)n1,99.4% (inactive)
11,COc1ccc(-c2n[nH]nc2-c2cc(OC)c3c(c2OC)OCO3)cc1,-23.2% (active)
12,CC1Cc2ccccc2N1C(=O)c1ccc(C(=O)c2ccccc2)cc1 (stereo not given),-11.1% (active)
13,COc1c(CNC(=O)CCl)cc2[nH]c(C)cc2c1CNC(=O)CCl,39.4% (inactive)
14,COc1ccc2nc3ccc(OC)cc3c(SCCCN)c2c1,50.2% (inactive)
15,COc1ccc2c(CCC(c3ccccc3)c3ccccc3)c3[n+](cc2c1OC)CCc1cc2c(cc1-3)OCO2,-40.6% (active)
16,c1ccc(-c2nc(N3CCNCC3)c3nc(-c4ccccc4)oc3n2)cc1,-49.6% (active)
17,CCN(CC)c1ccc2c(c1)Oc1nc(N)c(C#N)c(N)c1C2Sc1ccc(OC)cc1 (stereo not given),-16.6% (active)
18,N#Cc1c(-c2ccccc2)cc(-c2ccccc2)n(CCCC(=O)Nc2ccccc2N)c1=O,21.5% (inactive)
19,c1ccc(-c2nnn(-c3ccccc3)n2)cc1,88.9% (inactive)
20,ON=C1CCCCCCCC1,61.9% (inactive) and 105% (inactive)
21,N=C(N)c1ccc(-c2ccc(-c3ccc(F)cc3)o2)o1,-44.2% (active)
22,O=C(/C=C/c1c(Cl)nc2sccn12)c1nccs1,81.5% (inactive)
23,CN(C)C(=N)N=C(N)N,98.3% (inactive) and 145% (inactive)
24,CNC(=O)c1cc(Oc2ccc(CC(=O)Nc3cc(C(C)(C)C)cn3C)cc2)ccn1,77.5% (inactive)
25,COc1ccc(CC(=O)Nc2nn3c(-c4cc(C(F)(F)F)cc(C(F)(F)F)c4)nnc3s2)cc1,52% (inactive)
